# In PubChem BioAssay (EPA / NIEHS):
# Results filed as inconclusive are left out. The source made the active and inactive calls. Rule for the calls, unless noted: active = hit-call score of the fitted dose curve at least 0.9, where 1 is the maximum; inconclusive = response in the unintended direction; inactive = score below 0.9.
# Tests used:
# [1] = Tanguay_ZF_120hpf_SOMI_legacy: (Legacy) Oregon State University Tanguay Lab 120 Hour Post-fertilization zebrafish Assay for Somite Malformation (AID 2283647)
# Method in brief: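 Binary somite-defect scoring at 120 hpf, omitted for embryos that died, in wild-type (Tropical 5D) zebrafish with chorion removed by pronase at 4 hpf; static exposure began 6 hpf, single embryos per well, 28C, 0.64% DMSO; fitted positive versus DMSO.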
# [2] = Tanguay_ZF_120hpf_PFIN_legacy: (Legacy) Oregon State University Tanguay Lab 120 Hour Post-fertilization zebrafish Assay for Pectoral Fin Malformation (AID 2283648);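 note: each larva judged yes or no for fin defect by brightfield with dead larvae skipped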
# Method in brief: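 Pectoral fin malformation was recorded as a binary endpoint at 120 hpf in wild-type Tropical 5D larvae, which had been dechorionated and exposed statically from 6 hpf at 28C in 0.64% DMSO. Dead embryos were excluded.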
# [3] = Tanguay_ZF_120hpf_CFIN_legacy: (Legacy) Oregon State University Tanguay Lab 120 Hour Post-fertilization zebrafish Assay for Caudal Fin Malformation (AID 2283649)
# Method in brief: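 Binary brightfield scoring of caudal fin defects at 120 hpf after static, light-shielded exposure at 28C from 6 hpf. Tropical 5D embryos, chorion removed with pronase at 4 hpf, final DMSO 0.64%.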
# [4] = Tanguay_ZF_120hpf_PIG_legacy: (Legacy) Oregon State University Tanguay Lab 120 Hour Post-fertilization zebrafish Assay for Pigmentation Malformation (AID 2283650)
# Method in brief: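 Pigment malformation recorded as a binary call at 120 hpf in zebrafish (Tropical 5D) exposed singly from 6 hpf after pronase dechorionation. Static, sealed, 28C exposure, 0.64% DMSO; mortality excludes scoring; positive-direction fit against DMSO.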
# [5] = Tanguay_ZF_120hpf_CIRC_legacy: (Legacy) Oregon State University Tanguay Lab 120 Hour Post-fertilization zebrafish Assay for Circulatory Malformation (AID 2283651)
# Method in brief: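 Binary circulatory malformation call at 120 hpf by brightfield imaging of zebrafish larvae; chorion removed at 4 hpf, static exposure from 6 hpf in sealed dark plates at 28C, final DMSO 0.64%; non-mortality endpoints skipped if embryo died.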
# [6] = Tanguay_ZF_120hpf_SWIM_legacy: (Legacy) Oregon State University Tanguay Lab 120 Hour Post-fertilization zebrafish Assay for Swim Bladder Malformation (AID 2283654);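 note: swim bladder malformation in each larva scored yes or no under brightfield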
# Method in brief: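 Scoring is binary for swim bladder defects at 120 hpf, by brightfield inspection of zebrafish larvae. Embryos were exposed singly from 6 hpf after pronase dechorionation, at 28C with 0.64% DMSO; mortality excluded scoring.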
# [7] = Tanguay_ZF_120hpf_TRUN_legacy: (Legacy) Oregon State University Tanguay Lab 120 Hour Post-fertilization zebrafish Assay for Truncated Body (AID 2283655)
# Method in brief: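 Binary presence/absence of truncated body is recorded at 120 hpf by brightfield, with non-mortality endpoints skipped after death. Exposure is static from 6 hpf in sealed dark plates at 28C, using dechorionated wild-type zebrafish, 0.64% DMSO.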
# [8] = Tanguay_ZF_120hpf_NC_legacy: (Legacy) Oregon State University Tanguay Lab 120 Hour Post-fertilization zebrafish Assay for Notochord and Tail Malformation (AID 2283656)
# Method in brief: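 Binary scoring of notochord distortion by brightfield microscopy; embryos dying were not scored. Wild-type Tropical 5D embryos, chorion removed, exposed singly and statically from 6 to 120 hpf, 28C, sealed, 0.64% DMSO.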
# [9] = read-out: solute carrier (SLC22A6), SLC22A6 (gene 9356); assay: LTEA_HepaRG_SLC22A6: Life Technologies and Expression Analysis (LTEA) Assay for solute carrier (SLC22A6) using HepaRG (AID 2283653; active = hit-call score of the fitted dose curve at least 0.9, where 1 is the maximum; inactive = score below 0.9); conditions: mRNA level, 48 h; actives raise or lower the signal
# Experimental: LTEA_HepaRG is a cell based, multiplexed-readout assay that uses HepaRG, a human liver cell line, with measurements taken at 48 hours after chemical dosing on a 96-well plate.LTEA_HepaRG_SLC22A6 is one of 102 assay component(s) measured in the LTEA HepaRG cell culture assay. It is a marker of NR mediated transport.Data from the assay component LTEA_HepaRG_SLC22A6 was analyzed into 1 endpoint. This assay endpoint, LTEA_HepaRG_SLC22A6, was analyzed with bidirectional fitting relative to DMSO as the negative control and baseline of activity. Using a type of inducible reporter, measures of mRNA induction for gain or loss-of-signal activity can be used to understand regulation of transcription factor activity. To generalize the intended target to other relatable targets, this assay endpoint is annotated to the transporter intended target family, where the subfamily is organic anion transporter.
# A total of 1060 chemcials from the ToxCast library were tested in eight-point concentration-response experiments. Cell culture and cytotoxicity assays were conducted at Thermo Fisher Scientific's Custom Services facility (Madison, WI). A single lot of human HepaRG cells (Thermo Fisher Scientific, Frederick, MD) was used for the cell culture experiments. 96-well format collagen type I coated plates of human HepaRG cells were prepared using established methods. Briefly, cryopreserved HepaRG cells were thawed, plated at a density of approximately 100,000 cells/well in HepaRG Thaw, Plate, and General Purpose media (HPRG770, Thermo Fisher Scientific), and incubated for 48 hours. 0.5% DMSO was selected as vehicle control to balance the requisite need of DMSO in HepaRG cultures to maintain differentiation (for example, baseline metabolism, proportions of hepatocytes vs. cholangiocytes), while enabling further hepatic receptor pathway activation (for example, PXR and CAR) in response to chemical exposure. 48 hours after plating, the culture medium was replaced with HepaRG Serum-Free Incudtion Media. Cells were exposed to each test chemical in duplicate and maintained in CO2 incubators for another 48 hours. Chemical plates were thawed to room temperature and 200x concentrations of treatment groups were prepared. 8-point conentration-reponse curves were made with the highest exposure at 100 uM, followed by half-log dilutions, all in 0.5% DMSO. Each test plate contained variouse controls, induction positive controls (1mM phenobarbital), cytotoxicity positive controls ([…] aflatoxin B1), vehicle controls (0.5% DMSO), and total lysis controls (0.5% DMSO). Cell morphology images were taken using an Essen IncuCyte FLR automated microscope, with six 96-well plates imaged in about 24 minutes. Images were captured and exported and JPEG files. Spent culture media was transfered to black-well plates for the LDH assay, and remaining media was sorted at -80 C for later use. Cells were treated with RLT buffer and frozen until shipped for gene expression analysis. Total RNA was isolated from the cell suspension in 75 uL of Buffer RLT (Qiagen, Germantown, MD 20874) by Quintiles/Expression Analysis (Durham, NC) using a custom isolation procedure. Total RNA from each plate well was transferred to a preamplification plate. Fluidigm's 96.96 Dynamic ArrayTM (Fluidigm, Amsterdam, the Netherlands) technology was used for gene expression analyses by quantitative reverse transcription polymerase chain reaction (qRT-PCR, performed by Quintiles/Expression Analysis, Durham, NC)89. Standard TaqManTM Assays (Applied Biosystems/ThermoFisher Scientific, Foster City, CA) were used to assess the expression of 93 genes selected based on their selectivity and sensitivity to important hepatic receptors known to be modulated by environmental chemicals; importance in human hepatocyte functionality; and hepatotoxicity. […]
# [10] = read-out: kallikrein-3 (KLK3), KLK3 (gene 354); assay: LTEA_HepaRG_KLK3: Life Technologies and Expression Analysis (LTEA) Assay for kallikrein-3 (KLK3) using HepaRG (AID 2283652; active = hit-call score of the fitted dose curve at least 0.9, where 1 is the maximum; inactive = score below 0.9); conditions: mRNA level, 48 h; actives raise or lower the signal
# Method in brief: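 KLK3 transcript levels were measured by TaqMan qRT-PCR with normalisation to three housekeeping genes. HepaRG cultures received chemicals for 48 h at up to 100 uM (half-log, 8 points, 0.5% DMSO vehicle), fitted in both directions against DMSO.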
smiles,measurement,setting,value
COCc1cnc(C2=NC(C)(C(C)C)C(=O)N2)c(C(=O)O)c1 (configuration not stated),outcome,[1],inactive
same,outcome,[2],inactive
same,outcome,[3],inactive
same,outcome,[4],inactive
same,outcome,[5],inactive
same,outcome,[6],inactive
same,outcome,[7],inactive
CCCN(CC)CC1COC2(CCC(C(C)(C)C)CC2)O1 (configuration not stated),outcome,[1],inactive
same,outcome,[2],inactive
same,outcome,[3],inactive
same,outcome,[4],inactive
same,outcome,[5],inactive
same,outcome,[6],inactive
same,outcome,[7],inactive
CC1(C)C(C=C(Cl)Cl)C1C(=O)OC(C#N)c1cccc(Oc2ccccc2)c1 (configuration not stated),AC50,[1],1.86 µM (active)
same,AC50,[2],0.994 µM (active)
same,outcome,[3],inactive
same,outcome,[4],inactive
same,outcome,[5],inactive
same,outcome,[6],inactive
same,outcome,[7],inactive
COc1cc(OC)nc(NC(=O)NS(=O)(=O)c2ncccc2OCC(F)(F)F)n1,outcome,[1],inactive
same,outcome,[2],inactive
same,outcome,[3],inactive
same,outcome,[4],inactive
same,outcome,[5],inactive
same,outcome,[6],inactive
same,outcome,[7],inactive
same,outcome,[8],inactive
Cn1c(-c2ccccc2)cc(-c2ccccc2)[n+]1C,outcome,[1],inactive
same,outcome,[2],inactive
same,outcome,[3],inactive
same,outcome,[4],inactive
same,outcome,[5],inactive
same,outcome,[6],inactive
same,outcome,[7],inactive
same,outcome,[8],inactive
CCCCC(C#N)(Cn1cncn1)c1ccc(Cl)cc1 (configuration not stated),outcome,[1],inactive
same,AC50,[2],24.1 µM (active)
same,outcome,[3],inactive
same,outcome,[4],inactive
same,outcome,[5],inactive
same,outcome,[9],inactive
same,outcome,[6],inactive
same,AC50,[7],48 µM (active)
same,outcome,[8],inactive
CC1(C)C(C(=O)OC(C#N)c2cccc(Oc3ccccc3)c2)C1(C)C (configuration not stated),outcome,[1],inactive
same,outcome,[2],inactive
same,outcome,[3],inactive
same,outcome,[4],inactive
same,outcome,[5],inactive
same,outcome,[6],inactive
same,outcome,[7],inactive
same,outcome,[8],inactive
CC1(C)CON(Cc2ccccc2Cl)C1=O,outcome,[1],inactive
same,outcome,[2],inactive
same,outcome,[3],inactive
same,outcome,[4],inactive
same,outcome,[5],inactive
same,outcome,[6],inactive
same,outcome,[7],inactive
same,outcome,[8],inactive
CCOP(=O)(OCC)Oc1nc(Cl)c(Cl)cc1Cl,outcome,[1],inactive
same,outcome,[2],inactive
same,outcome,[3],inactive
same,outcome,[4],inactive
same,outcome,[5],inactive
same,outcome,[6],inactive
same,outcome,[7],inactive
same,outcome,[8],inactive
Cc1cc(C)nc(Nc2ccccc2)n1,outcome,[1],inactive
same,outcome,[2],inactive
same,outcome,[3],inactive
same,outcome,[4],inactive
same,outcome,[5],inactive
same,outcome,[6],inactive
same,outcome,[7],inactive
same,outcome,[8],inactive
CC(C)Oc1cccc(NC(=O)c2ccccc2C(F)(F)F)c1,outcome,[1],inactive
same,outcome,[2],inactive
same,outcome,[3],inactive
same,outcome,[4],inactive
same,outcome,[5],inactive
same,outcome,[10],inactive
same,outcome,[9],inactive
same,outcome,[6],inactive
same,outcome,[7],inactive
CCCC(=NOCC)C1=C(O)CC(CC(C)SCC)CC1=O (configuration not stated),outcome,[1],inactive
same,outcome,[2],inactive
same,outcome,[3],inactive
same,outcome,[4],inactive
same,outcome,[5],inactive
same,outcome,[6],inactive
same,outcome,[7],inactive
same,outcome,[8],inactive
CCOP(=S)(OCC)Oc1nc(Cl)n(C(C)C)n1,outcome,[1],inactive
same,outcome,[2],inactive
same,outcome,[3],inactive
same,outcome,[4],inactive
same,outcome,[5],inactive
same,outcome,[9],inactive
same,outcome,[6],inactive
same,AC50,[7],8.3 µM (active)
same,outcome,[8],inactive
COCC(C)N(C(=O)CCl)c1c(C)csc1C (configuration not stated),AC50,[1],30.4 µM (active)
same,AC50,[2],35.6 µM (active)
same,AC50,[3],36.2 µM (active)
same,AC50,[4],8.81 µM (active)
same,AC50,[5],24.5 µM (active)
same,AC50,[6],8.24 µM (active)
same,AC50,[7],30.8 µM (active)
same,outcome,[8],inactive
CCC(C)n1c(=O)[nH]c(C)c(Br)c1=O (configuration not stated),outcome,[1],inactive
same,outcome,[2],inactive
same,outcome,[3],inactive
same,outcome,[4],inactive
same,outcome,[5],inactive
same,outcome,[10],inactive
same,outcome,[9],inactive
same,outcome,[6],inactive
Nc1cnn(-c2ccccc2)c(=O)c1Cl,outcome,[1],inactive
same,outcome,[2],inactive
same,outcome,[3],inactive
same,outcome,[4],inactive
same,outcome,[5],inactive
same,outcome,[6],inactive
same,outcome,[7],inactive
